Values joined by “and” are separate entries in the source; they are usually repeats but may differ in a detail not shown here. Equal entries are not always repeated. The source holds several records for some structures; these can differ, active in one and inactive in another. Active and inactive are the calls of the source. Rule for the calls: active = hit-call score of the fitted dose curve at least 0.9, where 1 is the maximum; inactive = score below 0.9.
These compounds were tested against Bile acid receptor (Homo sapiens) (UniProt Q96RI1) (assay: ATG_IR1_CIS: Attagene CIS-FACTORIAL HepG2 Assay for human Nuclear Receptor Subfamily 1 Group H Member 4 (NR1H4), IR1 submotif (AID 2282946)). Details: IR1 reporter transcription, actives raise or lower the signal.
Procedure: ATG_CIS is a cell-based, multiplexed-readout assay that uses HepG2, a human liver cell line, with measurements taken at 24 hours after chemical dosing in a 24-well plate.ATG_IR1_CIS is one of 52 assay component(s) measured or calculated from the ATG_CIS assay. It is designed to make measurements of mRNA induction, a form of inducible reporter, as detected with fluorescence intensity signals by Reverse transcription polymerase chain reaction (RT-PCR) and Capillary electrophoresis technology.Data from the assay component ATG_IR1_CIS was analyzed into 1 assay endpoint. This assay endpoint, ATG_IR1_CIS, was analyzed with bidirectional fitting relative to DMSO as the negative control and baseline of activity. Using a type of inducible reporter, measures of mRNA for gain or loss-of-signal activity can be used to understand the reporter gene at the transcription factor-level as they relate to the gene NR1H4. Furthermore, this assay endpoint can be referred to as a primary readout, because this assay has produced multiple assay endpoints where this one serves a reporter gene function. To generalize the intended target to other relatable targets, this assay endpoint is annotated to the nuclear receptor intended target family, where the subfamily is non-steroidal.
Human liver HepG2 cells are transiently transfected with multiple reporter transcription units (MRTUs) in 6-well plates using FuGene 6 reagent (Roche; 3 ml FuGene/1 mg DNA). The MRTU constructs are regulated by a cis-regulating element (promoter). […] A major difference between the CIS and TRANS system is that in CIS activities of endogenous TFs are measured, whereas the TRANS assay evaluates changes in activities of exogenous, chimeric NR-Gal4 proteins. […] At the end of 24 hour incubation, total RNA was isolated using TriZol reagent (Invitrogen). The isolated RNA is then reverse-transcribed using oligo(dT) primer and Mo-MLV reverse transcriptase (Invitrogen) with DNAse I (Ambion) treatment for 30 min. The one-tenth of the produced cDNA was amplified by PCR using Taq DNA polymerase (Invitrogen) and two reporter sequence-specific primers. The PCR products were fluorescently labeled by primer extension with 6-arboxyfluorescein (6-FAM) 5'-labeled reporter sequence-specific primer (2 min at 95 C, 20 s at 68 C and 10 min at 72 C) and these products were digested with 5U of HpaI (New England Biolabs) for 2h at 37 C. The fragments were purified using Qiaquick PCR columns (Qiagen), analyzed on an ABI 3130xL genetic analyzer (Applied Biosystems) with peak positions identified by using a set of X-rhodamine (ROX)-labeled MapMarker1000 molecular weight standards (BioVentures). The raw capillary electrophoresis data was processed using Attagraph software (Attagene).

Sequence of Bile acid receptor (Homo sapiens) (Q96RI1 whole entry, looked up): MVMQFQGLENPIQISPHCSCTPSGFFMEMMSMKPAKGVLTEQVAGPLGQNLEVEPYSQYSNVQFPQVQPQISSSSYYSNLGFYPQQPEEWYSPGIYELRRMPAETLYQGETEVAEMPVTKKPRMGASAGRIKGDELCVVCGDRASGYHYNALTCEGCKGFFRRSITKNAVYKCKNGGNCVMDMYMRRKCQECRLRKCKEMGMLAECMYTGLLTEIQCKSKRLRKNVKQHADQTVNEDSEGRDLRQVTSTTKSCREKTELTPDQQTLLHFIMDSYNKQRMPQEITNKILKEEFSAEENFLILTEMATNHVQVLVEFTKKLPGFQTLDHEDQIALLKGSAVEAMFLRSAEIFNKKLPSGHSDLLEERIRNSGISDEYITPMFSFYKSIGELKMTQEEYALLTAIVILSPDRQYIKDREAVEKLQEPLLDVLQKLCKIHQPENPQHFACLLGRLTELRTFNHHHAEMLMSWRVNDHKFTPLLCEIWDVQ

AC50, active:
Cc1[nH]nc2c1N=C(c1ccccc1Cl)c1cc([N+](=O)[O-])ccc1N2 2.08 µM, C/C=C/C(=O)C1=C(C)CCCC1(C)C 43.9 µM, Cc1cc(C(C)(C)C)c(O)c(C(C)(C)C)c1 60 µM, CN(C)c1ccc(C(=C2C=CC(=[N+](C)C)C=C2)c2ccccc2)cc1 1.28 µM, COc1ccccc1NC(=O)c1cc2ccccc2cc1O 68.8 µM, Cc1cc(Cc2cc(C)cc(C(C)(C)C)c2O)c(O)c(C(C)(C)C)c1 169 µM, O=C(NO)c1ccccc1 10.8 µM and 19.5 µM, CCCCCCCCCCCC(=O)NCCCN(C)C 16.4 µM

outcome, inactive:
Oc1c(Cl)ccc(Cl)c1Cl, OCC(F)(F)C(F)(F)C(F)(F)C(F)(F)C(F)(F)C(F)(F)C(F)(F)C(F)(F)C(F)(F)C(F)(F)C(F)(F)F, Cc1ccc(C(=O)c2ccccc2)cc1, CCCCCCCCCCCC[N+](C)(C)Cc1ccccc1, O=C(O)CCC(F)(F)C(F)(F)C(F)(F)C(F)(F)C(F)(F)C(F)(F)F, Nc1ccc(O)c(C(=O)O)c1, C=CC(=C)CC/C=C(\C)CCC=C(C)C, CCc1cccc(CC)c1N(COC)C(=O)CS(=O)(=O)O, CCc1cccc(CC)c1NC(=O)C(=O)O, O=CC(F)(F)C(F)(F)C(F)(F)F, CCCCCCCCCCCCCCCCCC[N+](C)(C)Cc1ccccc1, Cc1ccccc1OCC(=O)O, CC(C)(C)C1CCCCC1O (stereo not given), Cc1cc(C(C)(C)C)c(O)c(C(C)(C)C)c1, FC(F)(F)C(F)(F)C(F)(F)Br, CN(C)c1ccc(C(=C2C=CC(=[N+](C)C)C=C2)c2ccccc2)cc1, CN(Cc1cnc2nc(N)nc(N)c2n1)c1ccc(C(=O)N[C@@H](CCC(=O)O)C(=O)O)cc1, CC(=O)CC(C)C, CCCCCCCCCCCCCC[n+]1ccccc1, CC1=CC(=O)c2ccccc2C1=O, O=S(=O)(O)c1ccccc1, FCOC(C(F)(F)F)C(F)(F)F, Oc1cc2ccccc2cc1O, FC(F)=C(F)C(F)(F)C(F)(F)C(F)(F)C(F)F, CC1CNCC(C)O1 (stereo not given), C=CC(=O)OCCC(F)(F)C(F)(F)C(F)(F)C(F)(F)C(F)(F)C(F)(F)F, c1ccc2c(c1)CCC2, Cc1ccccc1C(OCCN(C)C)c1ccccc1 (stereo not given), CCCCCCCCCCCCCCCC(=O)OC, CC1COCc2cc3c(cc21)C(C)(C)C(C)C3(C)C (stereo not given), O=C(NO)c1ccccc1, FC(F)(F)C(F)(F)C(F)(F)C(F)(F)I
